In PubChem BioAssay AID1845225 (National Center for Advancing Translational Sciences (NCATS), 2023):
Results filed as inconclusive are left out. Active and inactive are the calls of the source. Calls come from the whole dose curve; as a rule, active = well fitted curve in the direction sought with a large enough effect; inconclusive = small, poorly fitted or top-dose-only effect, or effect the other way, or another doubt; inactive = no such curve, though single readings can be large or run the other way.

Test: Confirmatory redox qHTS assay for identification of artifact compounds.
Conditions: Amplex Red/HRP redox cycling with DTT, fluorescence; series mostly up to 39 µM; redox activity vs DA3003: at the top concentration
From the text: PI: Alexander Tropsha Ph.D. UNC Eshelman School of Pharmacy University of North Carolina, Chapel Hill, North Carolina Hits from high-throughput screening (HTS) of chemical libraries are often false positives due to their interference with the assay detection technology. In response to this problem, we generated the largest publicly available library of chemical liabilities and developed a free webtool to predict HTS artifacts, both of which are described herein. More specifically, we generated, curated, and integrated HTS datasets for thiol reactivity, redox activity, and luciferase (firefly and nano) activity. Using these curated datasets, we developed and validated several Quantitative Structure-Interference Relationship (QSIR) models to predict nuisance behavior. […] These models were employed for virtual profiling of the National Center for Advancing Translational Science's (NCATS) in-house library, and 256 compounds for each assay were selected for the experimental validation of nuisance behavior. The BA for these external predictions ranged from 58 to 78% for compounds within the applicability domains of the models. […] The models developed in this study, along with aggregation models previously developed by our group (SCAM Detective) were implemented in "Liability Predictor," an online tool which may be used as part of chemical library design or for triaging HTS hits. Both the models and the curated datasets are publicly available at https://liability.mml.unc.edu/.
PROTOCOL TABLE SEQUENCE No. (e.g., 1, 2, 3, etc.); […] (e.g., Cells, Incubation, Reagent, etc.); VALUE; DESCRIPTION. 1; Reagent; 3 uL; Amplex Red and HRP mixture. 2; Compounds and control; 16 nL; Kalypsis pin tool (Wako USA) equipped with a 1536-well pin head. 3; Incubation; 15 min. 4; Reagent; 1 uL; […]. 5; Incubation; 30 min. 6; Detection; Fluorescence, ViewLux microplate reader, 525 nm excitation, 598 nm emission. NOTES (numbers refer to Sequence numbers above) 1. 3 uL of a mixture containing Amplex Red (25 uM final concentration) and horseradish peroxidase (HRP; 250 mU/mL final concentration) in assay buffer (HBSS) was dispensed into all wells of a 1536-well assay plate (solid-bottom black plate; Greiner Bio One, Monroe, NC). 2. […] 3. 15 min. incubation at room temperature protected from light. 4. 1 uL of DTT (prepared fresh; final concentration 250 uM) was dispensed for a final assay volume of 4 uL. 5. Plates were centrifuged (121xg, 15 seconds) and incubated for 30 minutes at room temperature protected from light. 6. Samples were read for fluorescence (Ex/Em = 525(20)/598(25) nm) on a ViewLux CCD imager (PerkinElmer). Data were normalized to DMSO (0% activity) and DA3003 (10 uM final concentration; 100% activity) and the resulting percent inhibition data were fitted to a 4-parameter Hill equation using NCATS in-house software.

Redox activity vs DA3003, inactive:
CC1(C)CC(=O)c2cc(C(=O)NCCc3ccccc3)c(=O)[nH]c2C1 0.176%, Cn1cc(CN(C(=O)Nc2ccc(Cl)c(Cl)c2)C2CCCCC2)c2ccccc21 -1.12%, Cc1nc(S(=O)(=O)N2CCN(c3ccccc3F)CC2)cn1C 0.568%, CCOc1ccc(CNC(=O)CN2C(=O)CSc3c2c(C)nn3-c2ccccc2)cc1 1.23%, Cc1nc2ccc(S(=O)(=O)N(CC(=O)Nc3ccc(F)cc3F)Cc3ccccc3)cc2s1 5.1%, CCOc1ccc(C(=O)c2cn(CC(=O)Nc3cc(OC)ccc3OC)c3cc(OC)c(OC)cc3c2=O)cc1 7.18%, O=c1c2ccccc2sn1-c1cc(S(=O)(=O)N2CCOCC2)ccc1N1CCCCC1 -2.02%, COc1cc2c(NC3CCN(C(C)C)CC3)nc(N3CCCN(c4ccccc4)CC3)nc2cc1OCCCN1CCCCC1 15.8%, Cc1ccc(-c2nc3scc(CCNS(=O)(=O)c4ccc(F)c(C)c4)n3n2)cc1 1.44%, O=C1c2ccccc2C(=O)N1c1ccc2ncccc2c1 -1.1%, O=S(=O)(c1cc(Br)c(Br)s1)N1CCN(c2ccccc2)CC1 -0.713%, COc1ccc(CCNC(=O)c2cc3c(-c4ccc(OC)c(OC)c4)nn(C)c3s2)cc1OC 2.45%, CC(C)c1nn2c(=O)cc(COC(=O)c3cccc(NC(=O)COc4ccc(F)cc4)c3)nc2s1 -1.08%, COc1ccccc1NC(=O)CSc1nnc(NC(=O)NC2CCCCC2)s1 0.127%, COc1ccc(NC(=O)Nc2cccc(-c3noc(C)n3)c2)cc1 -0.638%, COc1ccc(NC(=O)CSc2nc(-c3ccccc3)nc3c2Cc2c(CO)cnc(C)c2O3)cc1Cl 6.51%, COc1cc2c(NC3CCN(C(C)C)CC3)nc(C3CCCCC3)nc2cc1OCCOCCN(C)C 6.31%, COc1cccc(CNC(=O)C2Cc3cc(S(=O)(=O)N4CCCCCC4)ccc3N2C(C)=O)c1 (stereo not given) 3.65%, O=C(COc1ccc(Cl)cc1)Nc1ccc2nc(SCC(=O)N3CCCC3)sc2c1 5.51%, COc1ccc(CCNC(=O)Cn2ncc3c(C)n(Cc4ccccc4F)c(C)c3c2=O)cc1OC 8.43%, O=S(=O)(NCCCCNS(=O)(=O)c1cccc2cccnc12)c1cccc2cccnc12 3.74%, CN(C(=O)CSc1nc2ccc(NC(=O)c3cccs3)cc2s1)c1ccccc1 1.39%, CC(C)Oc1ccc(C(=O)N2CCC(c3nc4ccccc4s3)CC2)cc1 4.93%, CC[C@H](C)CCCCC(=O)N[C@@H](CCN)C(=O)N[C@H](C(=O)N[C@@H](CCN)C(=O)N[C@H]1CCNC(=O)[C@@H]([C@H](C)O)NC(=O)[C@H](CCN)NC(=O)[C@H](CCN)NC(=O)[C@H](CC(C)C)NC(=O)[C@@H](CC(C)C)NC(=O)[C@H](CCN)NC1=O)[C@@H](C)O -1.18% [at 13.1 µM], Nc1ccc(F)cc1F -1.05%, COc1ccc(C(=O)Nc2ccc(-n3nncc3-c3ccccc3)cc2)cc1OC 2.69%, CCOC(=O)c1c(C)[nH]c(CCC(=O)NCCCN2CCN(c3ccc(F)cc3)CC2)c1C 9.99%, CC(=O)N1CCC(C(=O)Nc2nnc(C(C)C)s2)CC1 -0.394%, COc1ccc(-c2cc(=O)c3ccccc3o2)cc1 0.478%, COc1ccc(C2C(C(=O)Nc3ccccc3)=C(C)Nc3c(C(=O)Nc4ccccc4)cnn32)cc1 (stereo not given) 2.35%, CC(C)C[C@H](NC(=O)[C@@H](Cc1c[nH]c2ccccc12)NC(=O)[C@H](Cc1ccc(O)cc1)NC(=O)[C@H](CO)NC(=O)[C@H](Cc1c[nH]c2ccccc12)NC(=O)[C@H](Cc1cnc[nH]1)NC(=O)[C@@H]1CCC(=O)N1)C(=O)N[C@@H](CCCN=C(N)N)C(=O)N1CCC[C@@H]1C(=O)NCC(N)=O 9.85%, CCOc1ccc(C[C@H]2NC(=O)CCSSC[C@@H](C(=O)N3CCC[C@H]3C(=O)N[C@@H](CCCN)C(=O)NCC(N)=O)NC(=O)[C@H](CC(N)=O)NC(=O)[C@H]([C@@H](C)O)NC(=O)[C@H]([C@@H](C)CC)NC2=O)cc1 18.2%, CCCCN1C(=O)c2[nH]nc(-c3ccccc3O)c2C1c1ccc(C(C)(C)C)cc1 (stereo not given) 1.59%, Cc1ccccc1NC(=O)Cn1c(=O)n(CCc2ccccc2)c(=O)c2sc3ccccc3c21 0.765%, O=C(NC1CCCCCC1)c1ccc(CS(=O)c2ccc(Br)cc2)o1 (stereo not given) 9.24%, Cc1ccc(C)c(NC(=O)CN2CCCN(Cc3cccc(Cl)c3)S2(=O)=O)c1 3.81%, COc1ccc(N2C(=O)c3ccccc3C2=O)cc1 -0.684%, CC(O)COCC1OC2OC3C(COCC(C)O)OC(OC4C(COCC(C)O)OC(OC5C(COCC(C)O)OC(OC6C(COCC(C)O)OC(OC7C(COCC(C)O)OC(OC8C(COCC(C)O)OC(OC1C(OCC(C)O)C2OCC(C)O)C(OCC(C)O)C8OCC(C)O)C(OCC(C)O)C7OCC(C)O)C(OCC(C)O)C6OCC(C)O)C(OCC(C)O)C5OCC(C)O)C(OCC(C)O)C4OCC(C)O)C(OCC(C)O)C3OCC(C)O (stereo not given) 8.14%, COc1cc2nc(N3CCCCC3)nc(NC3CCN(Cc4ccccc4)CC3)c2cc1OC 16.6%, COc1cc2c(NC3CCN(C)CC3)nc(N3CCN(C)CC3)nc2cc1OCCCN(C)C 13.1%
